The values below come from PubChem BioAssay (NCATS).

Results filed as inconclusive are left out. Values without a mark were called inactive. Calls of active or inactive are those of the source. Calls come from the whole dose curve; as a rule, active = well fitted curve in the direction sought with a large enough effect; inconclusive = small, poorly fitted or top-dose-only effect, or another doubt; inactive = no such curve, though single readings can be large; an effect the other way counts as inactive or inconclusive.

In assay [1] the target is Aldehyde dehydrogenase, mitochondrial (Homo sapiens) (UniProt P05091). The assay can be described thus: qHTS for Inhibitors of the Aldehyde Dehydrogenase Family (ALDH2) Primary screen (AID 2061308).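 Note: plate controls were vehicle for no effect and reference inhibitor for full effect; nearly all actives have a fitted effect of over 55% in size.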
For assay [2], the target named is Retinaldehyde dehydrogenase 3 (Homo sapiens) (UniProt P47895). Put plainly: qHTS for Inhibitors of the Aldehyde Dehydrogenase Family (ALDH1A3) Primary screen (AID 2061315).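 Note: plate controls were DMSO vehicle for no effect and reference inhibitor for full effect.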

For the compound `COc1ccc(-n2c(=O)[nH]c3cc(C(=O)NCc4ccc(Cl)cc4)sc3c2=O)nc1OC`, the Potency entry in assay [1] and in assay [2] was “inactive” in each case.

On to `CC(=O)OC1C[C@]2(C)C(O)CC(C)=C[C@H](OC(=O)c3ccc(O)cc3)C2[C@]1(O)C(C)C` (stereo partly drawn), for which the Potency result in assay [1] and in assay [2] was “inactive” in each case.

As to `CCC(C)(C)C1CCc2c(sc(NC(=O)c3ccc(Br)cc3)c2C#N)C1` (stereo not drawn), the Potency entry in assay [1] and in assay [2] was “inactive” throughout.

As for `O=C(NC1CCC1)c1ccc(C#Cc2cccc(F)c2)nc1`, the Potency result in assay [1] and in assay [2] was “inactive” in each case.

For the compound `C[C@@H]1C[C@@H](O)[C@@]23CO[C@]2(CO)CCC[C@@H]3[C@@]12C[C@@H](c1ccoc1)OC2=O`, the Potency result in assay [1] and in assay [2] was “inactive” in each case.

As to `CC(C)(O)[C@@H]1CC[C@]2(CO)[C@@H](O)CC[C@](C)(O)[C@H]2[C@@H]1O[C@@H]1O[C@H](CO)[C@@H](O)[C@H](O)[C@H]1O`, the Potency result in assay [1] and in assay [2] was “inactive” throughout.

In the case of `OCC(CO)(CO)NCC(O)Cn1c2ccc(Cl)cc2c2cc(Cl)ccc21` (stereo not drawn), the Potency entry in assay [1] and in assay [2] was “inactive” each time.

As to `CC1(C)CC[C@]2(C(=O)O[C@@H]3O[C@H](CO)[C@@H](O)[C@H](O)[C@H]3O)CC[C@]3(C)C(=CCC4[C@@]5(C)C[C@@H](O)[C@H](O)[C@@](C)(CO)C5[C@H](O)C[C@]43C)C2[C@@H]1O` (stereo partly drawn), the Potency entry in assay [1] and in assay [2] was “inactive” each time.

Consider `CC(=O)O[C@@H]1[C@H](O[C@@H]2O[C@H](CO)[C@@H](O)[C@H](O)[C@H]2O)[C@@H](O[C@@H]2O[C@@H](C)[C@H](O)[C@@H](O[C@@H]3O[C@H](CO)[C@@H](O)[C@H](O)[C@H]3O)[C@H]2O)[C@H](OC(=O)C23CCC4(C)C(=CCC5C6(C)CC(O)C(O[C@@H]7O[C@H](C(=O)O)[C@@H](O)[C@H](O)[C@H]7O)C(C)(C(=O)O)C6CCC54C)C2CC(C)(C)CC3O)O[C@@H]1C` (stereo partly drawn), for which the activity change, negative = inhibition is -6.27% [at 11.2 µM] in assay [1] and -5.68% [at 11.2 µM] in assay [2].
